# Assay results published in PubChem BioAssay (NCATS).
# Several values for one entry are separate records, joined by “and”; a condition that tells them apart may be missing. Equal values may be shown once. Results filed as inconclusive are left out. Unmarked numbers belong to inactive results. Activity calls are given as the source filed them. Calls come from the whole dose curve; as a rule, active = well fitted inhibition curve with a large enough effect; inconclusive = small, poorly fitted or top-dose-only effect; inactive = flat fitted curve, though single readings scatter.
# Assays:
# W2 = assay: qHTS profiling for inhibitors of Plasmodium falciparum proliferation (AID 504749); conditions: P. falciparum in erythrocytes, SYBR Green DNA, 72 h; series mostly up to 28.7 µM
# In short: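 Three-day growth assay of blood-stage parasites in erythrocytes (0.3% parasitemia, 2.5% hematocrit) at 37 C, 5% CO2, quantified by SYBR Green DNA staining after overnight detergent lysis.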
# CRL-7250 = normal cell line; assay: Cytotoxic Profiling of Annotated Libraries Using Quantitative High-Throughput Screening (AID 1296008); conditions: Five cell lines viability, CellTiter-Glo ATP luminescence, 48-72 h; max response: hits give low values; for max response: % is set by controls: 0 for no effect and ±100 for the full control effect
# In short: (§1)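 Cytotoxicity was measured as CellTiter-Glo ATP luminescence, read after 10 min at room temperature. Compound treatment of the cells lasted 48 or 72 hr at 37 degrees Celsius in a qHTS format.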
# HEK293 = assay: as above; conditions: Five cell lines viability, CellTiter-Glo ATP luminescence, 48-72 h; max response: hits give low values
# In short: as §1
# HaCat [1] = assay: as above; conditions: Five cell lines viability, CellTiter-Glo ATP luminescence, 48-72 h; max response: hits give low values
# In short: as §1
# KB-3-1 = assay: as above; conditions: Five cell lines viability, CellTiter-Glo ATP luminescence, 48-72 h; max response: hits give low values
# In short: as §1
# NIH3T3 = assay: as above; conditions: Five cell lines viability, CellTiter-Glo ATP luminescence, 48-72 h; max response: hits give low values
# In short: as §1
# HACAT [2] = assay: qHTS assay to identify novel small-molecules to repurpose for Merkel cell carcinoma treatment (AID 1296009); conditions: MCC and control cell lines, CellTiter-Glo viability, 72 h; at 44.8 µM (top of the series) unless noted
# In short: (§2)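 After compound transfer in DMSO, plates were kept 72 hr at 37 degree celsius. Luminescent ATP signal from CellTiter-Glo served as viability measure, normalized against DMSO and no-cell controls.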
# MCC-13 = assay: as above; conditions: MCC and control cell lines, CellTiter-Glo viability, 72 h; series mostly up to 46 µM
# In short: as §2
# MCC-26 = assay: as above; conditions: MCC and control cell lines, CellTiter-Glo viability, 72 h; series mostly up to 46 µM
# In short: as §2
# HEK293T = assay: as above; conditions: MCC and control cell lines, CellTiter-Glo viability, 72 h; at 44.8 µM (top of the series) unless noted
# In short: as §2
# Note: nearly all actives have a fitted effect of over 60% in size.
# Potency is the fitted concentration of half-maximal effect.
structure (smiles),measurement,setting,value
CC1(C)NC(=O)N(c2ccc([N+](=O)[O-])c(C(F)(F)F)c2)C1=O,Potency,W2,inactive
same,max response,CRL-7250,-12.3%
same,max response,HEK293,-29%
same,max response,HaCat [1],-0.412%
same,outcome,HaCat [1],inactive
same,max response,KB-3-1,2.37% and -24.9%
same,max response,NIH3T3,-6.23% and -0.388%
same,outcome,HACAT [2],inactive
same,Potency,MCC-13,inactive
same,Potency,MCC-26,inactive
CC(C)c1ccc2oc3nc(N)c(C(=O)O)cc3c(=O)c2c1,outcome,CRL-7250,inactive
same,max response,HEK293,4.19% and -0.504%
same,max response,HaCat [1],-17.6%
same,outcome,HaCat [1],inactive
same,max response,KB-3-1,-4.86%
same,outcome,KB-3-1,inactive
same,max response,NIH3T3,-24.8% and -20.9%
same,outcome,HACAT [2],inactive
same,Potency,MCC-13,inactive
same,Potency,MCC-26,inactive
Cc1ccc(Nc2nccc(N(C)c3ccc4c(C)n(C)nc4c3)n2)cc1S(N)(=O)=O,Potency,CRL-7250,6.51 µM (active)
same,Potency,HEK293,11.8 µM (active)
same,max response,HaCat [1],-13.5% and -50.9%
same,outcome,HaCat [1],inactive
same,max response,KB-3-1,-14.3% and -5.07% and -20.5%
same,Potency,NIH3T3,7.43 µM (active) and 7.31 µM (active)
same,outcome,HACAT [2],inactive
same,Potency,MCC-13,inactive
CNC[C@@H](O)[C@@H](O)[C@H](O)[C@H](O)CO,Potency,W2,inactive
same,outcome,CRL-7250,inactive
same,outcome,HEK293,inactive
same,outcome,HaCat [1],inactive
same,max response,KB-3-1,5.74%
same,outcome,NIH3T3,inactive
same,outcome,HACAT [2],inactive
same,outcome,HEK293T,inactive
same,Potency,MCC-13,inactive
same,Potency,MCC-26,inactive
CCCCc1ccc2nc(NC(=O)OC)[nH]c2c1,Potency,W2,inactive
same,Potency,CRL-7250,469 nM (active) and 266 nM (active)
same,Potency,HEK293,14.8 nM (active) and 188 nM (active)
same,max response,HaCat [1],3.13%
same,outcome,HaCat [1],inactive
same,Potency,KB-3-1,0.0235 µM (active)
same,Potency,NIH3T3,16.6 nM (active)
same,outcome,HACAT [2],inactive
same,Potency,MCC-13,296 nM (active) and 53.1 nM (active)
Cc1c(OCC(F)(F)F)ccnc1CS(=O)c1nc2ccccc2[nH]1 (stereo not given),max response,CRL-7250,-8.7% and 2.17%
same,max response,HEK293,3.36%
same,outcome,HaCat [1],inactive
same,max response,KB-3-1,-13.1% and -5.17%
same,max response,NIH3T3,1.81% and 4.74%
same,outcome,HACAT [2],inactive
same,Potency,MCC-13,inactive
CCC(C)(Oc1ccc(C2(c3ccc(OC(C)(CC)C(=O)O)cc3)CCCCC2)cc1)C(=O)O (stereo not given),Potency,W2,inactive
same,max response,CRL-7250,-2.28% and 2.61%
same,max response,HEK293,-7.29% and -0.679%
same,outcome,HaCat [1],inactive
same,max response,NIH3T3,-0.924%
same,outcome,NIH3T3,inactive
same,outcome,HACAT [2],inactive
same,Potency,MCC-13,inactive
same,Potency,MCC-26,inactive
Cc1cc(C2CCCCC2)n(O)c(=O)c1,Potency,W2,3.61 µM (active)
same,Potency,CRL-7250,3.35 µM (active) and 2.96 µM (active)
same,Potency,HEK293,5.9 µM (active)
same,Potency,HaCat [1],23.7 µM (active) and 20.9 µM (active)
same,max response,KB-3-1,-16.3%
same,Potency,NIH3T3,3.76 µM (active) and 14.8 µM (active)
same,Potency,MCC-13,10.6 µM (active)
same,Potency,MCC-26,15 µM (active)
CCOC(=O)C1=C(O)C(=O)N(Cc2ccccc2)C1,max response,CRL-7250,2.77%
same,max response,HEK293,-14.6%
same,max response,HaCat [1],2.45%
same,max response,KB-3-1,3.01%
same,outcome,NIH3T3,inactive
same,Potency,MCC-13,inactive
NS(=O)(=O)c1cc(C(=O)O)c(NCc2ccco2)cc1Cl,max response,CRL-7250,-5.7% and -6.17%
same,max response,HEK293,1.46% and -13.3%
same,max response,HaCat [1],-0.435% and 2.7%
same,max response,KB-3-1,-9.49% and -2.22%
same,max response,NIH3T3,-5.6% and -3.32%
same,Potency,MCC-13,inactive
same,Potency,MCC-26,inactive
CCc1nc(N)nc(N)c1-c1ccc(Cl)cc1,max response,CRL-7250,-18.3%
same,Potency,HEK293,6.68 µM (active) and 18.7 µM (active)
same,max response,HaCat [1],3.72%
same,Potency,NIH3T3,8.41 µM (active) and 9.35 µM (active)
Cc1nc2n(c(=O)c1CCN1CCC(c3noc4cc(F)ccc34)CC1)CCCC2,max response,CRL-7250,0.174%
same,max response,HEK293,-10.6%
same,max response,HaCat [1],2.05% and 3.62%
same,max response,KB-3-1,0.624% and -4.98%
same,max response,NIH3T3,-4.59% and 2.76%
same,Potency,MCC-13,inactive
same,Potency,MCC-26,inactive
CC(C)[N+]1(C)[C@@H]2CC[C@H]1CC(OC(=O)C(CO)c1ccccc1)C2 (stereo not given in full),max response,CRL-7250,2.83%
same,max response,HEK293,-4.08%
same,outcome,HaCat [1],inactive
same,max response,KB-3-1,9.75% and 15.3%
same,outcome,NIH3T3,inactive
same,outcome,HACAT [2],inactive
same,Potency,MCC-13,inactive
same,Potency,MCC-26,inactive
CC(C)(S)[C@@H](N)C(=O)O,Potency,W2,inactive
same,max response,CRL-7250,1.05%
same,max response,HEK293,2.4%
same,outcome,HaCat [1],inactive
same,max response,KB-3-1,2.35% and 8.6%
same,outcome,NIH3T3,inactive
same,outcome,HACAT [2],inactive
same,Potency,MCC-13,inactive
Cc1ccc(NC(=O)c2ccc(CN3CCN(C)CC3)cc2)cc1Nc1nccc(-c2cccnc2)n1,Potency,W2,6.01 µM (active)
same,max response,CRL-7250,-2.19%
same,Potency,HEK293,18.7 µM (active) and 21.1 µM (active) and 11.6 µM (active)
same,outcome,HaCat [1],inactive
same,max response,NIH3T3,-15.2%
same,outcome,NIH3T3,inactive
same,outcome,HACAT [2],inactive
same,Potency,MCC-13,inactive
same,Potency,MCC-26,inactive
